Screening results (PubChem)
The list is not random: actives were taken first. Their share in the collection is about 7.1%.
PINK1 expr mod: modulators of PINK1 expression. PINK1 immunofluorescence, high-content cytometry, 24 h. Potency, µM (highest dose often 76.6 µM), inactives show top-dose activation (PINK1 increase), actives largely listed as activators. actives 0.2% (n = 410,000). AID 624263; active means well fitted activation curve with a large enough effect; inconclusive means small, poorly fitted or top-dose-only effect; cell line not stated here; further: potency means the concentration at half of the fitted maximal effect; % of control where 0% means no effect; nearly all actives have a fitted effect of over 65% in size
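Stable cell line treated 24 h with compounds at 5 concentrations (CCCP controls), then fixed and immunostained for PINK1 plus nuclear and cell stains; PINK1 immunofluorescence quantified by laser-scanning microplate cytometry.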
MCF10A rerep: inducers of DNA re-replication in MCF 10A breast cells; MCF 10A DNA re-replication, Hoechst nuclear intensity, 48 h; Potency, µM (titrated, usually from 46.1 µM), inactives show at the highest dose activity, positive = re-replication, most hits filed as activators; actives 2.9% (n = 350,000); AID 624296; further: potency means the concentration at half of the fitted maximal effect; % of control where 0% means no effect; nearly all actives have a fitted effect of over 50% in size
ATXN viability: reduces viability in counter-screen for ATXN expression inhibitors. Potency, µM (highest dose often 56.7 µM), most hits filed as cytotoxic. S2 cells (HEK-293 line with an ATXN2-luciferase reporter) viability, CellTiter-Fluor protease fluorescence, 24 h. AID 651635. actives 0.49% (n = 400,000); further: potency means the concentration at half of the fitted maximal effect; nearly all actives have a fitted effect of over 40% in size
SW480 rerep: inducers of DNA re-replication in SW480 colon cancer cells. Potency, µM (titrated, usually from 46.1 µM), for the others: at the top dose re-replication activation, hits mostly activators. SW480 DNA re-replication, Hoechst DNA content imaging, 48 h. actives 1.8% (n = 340,000). AID 624297; further: potency means the concentration at half of the fitted maximal effect; % of control where 0% means no effect; nearly all actives have a fitted effect of over 55% in size
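Treated cells incubate 48 hr (37 C, 5% CO2), are stained 40 min with Hoechst, and nuclear fluorescence is enumerated; a rise in nuclei with high DNA signal marks re-replication.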
ATXN2 expr inh: ATXN2 expression inhibition; HEK-293 ATXN2-luciferase reporter, luminescence, 24 h; Potency, µM (titrated, usually from 57 µM), for inactives: top-dose activity change, negative = inhibition, usual class: inhibitors; actives 0.72% (n = 360,000); further: potency means the concentration at half of the fitted maximal effect; on the % scale 0 is the no-effect control and ±100 the full control effect; nearly all actives have a fitted effect of over 55% in size
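ATXN2-luciferase reporter cells (luciferase flanked by upstream and downstream ATXN2 gene portions) were treated 24 h at 37 °C with compounds at up to 57 uM. SteadyGlo luminescence gave expression; GF-AFC fluorescence gave viability.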
IL-1B inflam inh: inflammasome signaling inhibition, IL-1 beta readout; activity change, % at 57.5 µM; AID 743279; actives 4.7% (n = 360,000); THP-1 LPS/ATP IL-1B secretion, AlphaLISA, 16 h; stronger effect = lower value; in the data active means activity change below about -50%; inconclusive means mostly about -30% to -49%; further: on the % scale 0 is the no-effect control and ±100 the full control effect
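Secreted IL-1B measured by AlphaLISA bead assay after 16 h compound exposure of THP-1 cells; compounds (final up to 57.5 uM) added 1 h before LPS (250 ng/mL) and ATP (1.25 mM) stimulation; lower signal means less secretion.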
An asterisk follows results filed as active; i = inactive; ? = inconclusive; nt = no result shown; [ ] = another dose, or the depositor's remark. Unless noted, the call rests on the fitted dose curve; in most records, active means well fitted curve in the direction sought with a large enough effect; inconclusive means small, poorly fitted or top-dose-only effect, or another doubt; inactive means no such curve, though single readings can be large; an effect the other way counts as inactive or inconclusive.

SMILES	PINK1 expr mod	MCF10A rerep	ATXN viability	SW480 rerep	ATXN2 expr inh	IL-1B inflam inh
NNC(=O)c1cc(-c2cccs2)nc2ccccc12	6.2%	?	i	?	nt	3.5
CCn1nc(NC(=O)c2ccncc2)c2cc3ccccc3nc21	0.0%	?	i	5.1%	-3.6%	-22.0
CCc1ccc2ncc3c(-c4ccc(F)cc4)nn(CC(=O)NC4CCCCC4)c3c2c1	0.3%	nt	nt	nt	nt	nt
COc1ccc(-n2c(SCC(=O)Nc3nnc(C)s3)nc3c([nH]c4ccccc43)c2=O)cc1	1.2%	nt	nt	nt	nt	nt
CCc1cccc(C)c1NC(=O)c1cnn(-c2ccc(OC)cc2)c1C1CCN(C(=O)OC(C)(C)C)CC1	0.1%	nt	nt	nt	nt	nt
COc1cccc(CNC(=O)Cn2nc(N3CCN(c4ccccc4OC)CC3)ccc2=O)c1	1.3%	nt	i	nt	0.6%	nt
CN(CC(=O)Nc1ccc(Br)cc1)Cc1ccccc1	6.9%	-2.9%	i	1.1%	13.1%	-81.1*
CCOC(=O)c1[nH]nc(-c2cc(CC)c(O)cc2O)c1-c1cscn1	-4.7%[38.3 µM]	19.2%	i	16.9%	-35.6%	-60.6*
COc1cc2c(cc1OC)C1(Nc3c-2c(-c2ccccc2)nn3-c2ccccc2)C(=O)Nc2ccccc21 (configuration not stated)	14.6%	?	i	5.17µM*	-17.5%	7.0
CC(C)(C)c1ccc(NC(=O)COc2ccc(-n3ccnc3)cc2)cc1	-0.3%	20.0%	i	-5.7%	-25.8%	-22.3
N#Cc1cc2c(=O)n3ccccc3nc2n(-c2nnc(SCc3ccccc3Cl)s2)c1=O	13.7%	nt	i	nt	3.1%	nt
COc1cc2c(cc1NC(=O)C(C)OC(=O)C1CC(=O)N(Cc3ccco3)C1)oc1ccccc12 (configuration not stated)	2.3%	?	i	-1.0%[9.22 µM]	52.5%	-17.9
CCCCn1c(N)c(N(CC(C)C)C(=O)c2cc(-c3ccc(F)cc3)nc3ccccc23)c(=O)[nH]c1=O	0.2%	i	i	0.3%	-21.8%	35.5
CC1CCN(C2=NC(=O)/C(=C/c3ccccc3F)S2)CC1	4.6%	?	i	-2.5%	26.7%	-99.2*
COc1ccc(/C=C/C(=O)Nc2cccnc2Cl)cc1	0.6%	-3.1%	i	-26.3%	7.1%	0.0
O=C(Cc1nc2ccccc2[nH]1)c1ccc(Br)cc1	0.9%	?	i	?	25.5%	-60.4*
CCCCCCCOC(=O)C[N+](C)(C)CCOC1CC2CCC1(C)C2(C)C (configuration not stated)	-3.7%	?	?	?	35.5µM*	-99.6*
S=C(NCc1ccco1)Nc1ccc(Oc2ccc(Cl)cc2)cc1	?	7.31µM*	i	10.9%	0.0%	-90.5*
CCCCSC(=S)NC1CCS(=O)(=O)C1 (configuration not stated)	-2.7%	23.1µM*	i	?	-12.9%	-98.2*
O=C(NCc1ccccc1)c1cnc(Cl)c(Cl)c1	1.8%	1.9%	i	-24.4%	1.8%	-9.4
O=C1N(C2CCCC2)C[C@@H]2C[C@@H](c3cccn3-c3nccs3)N3CCC[C@@]123	0.1%	-1.7%	i	-10.2%	nt	-78.8*
COc1ccc(C(=O)NCc2ccc3c(c2)CCN3C(=O)c2ccc(C)cc2)cc1	2.0%	nt	nt	nt	nt	nt
N#Cc1cc2c(=O)n3ccccc3nc2n(CCCN2CCOCC2)c1=O	-0.4%	23.1µM*	nt	?	-1.2%	-9.1
CCC(C)c1ccc(NC(=O)NCCN2CCCCC2)cc1 (configuration not stated)	2.4%	-13.7%	i	?	-14.4%	-52.0*
Nc1ccccc1SCC(=O)N1CCc2ccccc21	-3.1%	0.8%	i	-0.7%	40.6%	-8.5
SMILES	PINK1 expr mod	MCF10A rerep	ATXN viability	SW480 rerep	ATXN2 expr inh	IL-1B inflam inh
Cc1cc(Br)c(NC(=O)COC(=O)CC2CC3CCC2C3)c(Br)c1 (configuration not stated)	1.0%	-32.6%	i	-5.7%	0.9%	0.8
Cc1ccc(CSc2cn(CC(=O)N3CCCCC3)c3ccccc23)cc1	0.7%	nt	nt	nt	nt	nt
Cc1cc(S(=O)(=O)NC2CCN(Cc3ccccc3)CC2)c(C)cc1Cl	-1.4%	?	i	17.1%	-8.7%	-96.2*
CN(C)c1ccc(-c2cncnc2NCCN2CCOCC2)cc1	-0.1%	nt	nt	nt	nt	nt
CC1(Cc2ccc(OC(F)(F)F)cc2)C(=O)Nc2ccc(S(=O)(=O)NC3CCCCC3)cc21 (configuration not stated)	2.5%	nt	?	nt	?	-71.6*
Oc1ccc(N2CCN(c3ncnc4sc5c(c34)CCC5)CC2)cc1	-0.3%	13µM*	i	?	-19.2%	-27.5
CC1CCCC(C)N1CCCNC(=O)c1ccc2nc(N3CCCCC3)sc2c1 (configuration not stated)	-0.7%	2.7%	i	?	43.2%	-4.9
COc1cc(C(=O)OCCc2cc3ccccc3c(=O)o2)cc(OC)c1OC	8.5%	14.6µM*	?	8.2µM*	?	56.4
C[n+]1c2cc(N)ccc2cc2ccc(N)cc21 (tested in a mixture with another compound)	nt	nt	nt	nt	3.16µM*	nt
O=C(O)c1ccc(-c2ccc(/C=C3\NC(=O)N(Cc4ccc(Cl)cc4)C3=O)o2)cc1	3.8%	2.06µM*	i	10.3µM*	nt	-11.8
CCOc1ccc(NC(=O)Cn2c3ncccc3c(=O)n2-c2ccc(CC)cc2)cc1	0.0%	nt	nt	nt	nt	nt
COc1ccc(CCn2c3c(c(=O)[nH]c2=O)C(NC(=O)c2ccc(C(C)(C)C)cc2)(C(F)(F)F)C(=O)N3)cc1OC (configuration not stated)	0.5%	nt	i	nt	22.1%	nt
O=C1NC(=O)C2(CCc3ccccc32)N1 (configuration not stated)	1.0%	-2.8%	i	4.1%	-2.3%	25.7
CC(=O)c1ccc(NC(=O)COCc2cc(-c3ccco3)on2)cc1	0.2%	nt	nt	nt	nt	nt
CCc1nn(-c2ccccc2)c2c1-c1cc(OC)c(OC)cc1C1(N2)C(=O)Nc2ccccc21 (configuration not stated)	0.3%	20.6µM*	?	?	1.9%	-4.2
C=CCOc1cccc(C(=O)/C=C2/C(=O)Nc3ccccc32)c1	-3.6%	5.8µM*	?	?	?	?
O=C1NC(=S)N/C1=C/c1cc([N+](=O)[O-])ccc1O	0.1%	26.5%	?	10.3µM*	5.7%	-1.0
CN(C)c1ccc(C(C[N+](=O)[O-])c2c(N)n(C)c(=O)n(C)c2=O)c(F)c1C#N (configuration not stated)	0.7%	3.66µM*	nt	?	nt	-63.3*
COc1ccccc1N1CCN(/N=C/c2cc([N+](=O)[O-])ccc2Cl)CC1	4.3%	0.581µM*	i	-79.4%	9.6%	5.3
O=C(Nc1ccccc1)/C(=C\c1ccc2c(c1)OCO2)NC(=O)c1ccco1	2.3%[38.3 µM]	9.2µM*	i	?	10.6%	2.9
